Experiment [1] in a line: Tanguay_ZF_120hpf_TR_legacy: (Legacy) Oregon State University Tanguay Lab 120 Hour Post-fertilization zebrafish Assay for Touch Response (AID 2283667). An outline of the steps:
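Tropical 5D wild-type zebrafish embryos were exposed statically in sealed, foil-covered plates at 28C until 120 hpf, with 0.64% (vol/vol) final DMSO. Touch response was scored as present or absent; embryos that died were not scored.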

Experiment [2] is described as follows: Tanguay_ZF_120hpf_ActivityScore_legacy: (Legacy) Oregon State University Tanguay Lab 120 Hour Post-fertilization zebrafish Assay Score for Activity (AID 2283742).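 On AC50: static exposure from 6 hpf until 120 hpf at 28 °C.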 The gist of the method: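 Tropical 5D wild-type zebrafish embryos, dechorionated with pronase at 4 hpf, were exposed singly from 6 hpf to 120 hpf statically at 28C in 0.64% DMSO. Malformations and mortality were scored as binary by brightfield, with the activity score combining 18 morphology components.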

A short description of experiment [3]: ACEA_AR_agonist_AUC_viability: ACEA Biosciences xCELLigence Real-Time Cell Analysis on Androgen Receptor Agonism for Viability (AID 2283775).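 On AC50: viability read 80 hours after compound addition.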 The gist of the method:
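Real-time impedance tracking of 22Rv1 growth, readings every 5 min for 5 h then hourly; area-under-curve viability endpoint at 80 hours, relative to DMSO. Compounds at eight concentrations, 1:4 steps, top 100 uM, n = 2.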

The nature of experiment [4]: ACEA_AR_antagonist_AUC_viability: ACEA Biosciences xCELLigence Real-Time Cell Analysis on Androgen Receptor Antagonism for Viability (AID 2283776).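 Further: hits lower the growth signal relative to DMSO meaning cytotoxicity.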 The gist of the method: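 22Rv1 human prostate cancer cells were seeded on electrode plates, monitored overnight, then exposed to eight 1:4 dilutions from 100 uM final. Impedance-based growth kinetics at 80 h gave an AUC viability endpoint normalized to DMSO.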

A further experiment has as its target AR (gene 367) (UniProt P10275). Kind of experiment: ACEA_AR_agonist_80hr: ACEA Biosciences xCELLigence Real-Time Cell Analysis on Androgen Receptor Agonism for Proliferation (AID 2283783).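 Further: hits increase impedance growth signal above DMSO baseline.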 The gist of the method: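 22Rv1 human prostate cancer cells were seeded after preconditioning in assay medium and monitored overnight, then dosed in an eight-point 1:4 dilution series from 100 uM (≤0.5% DMSO). Impedance-based growth was read at 80 h, gain-of-signal versus DMSO.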

Experiment [5] can be described thus: ACEA_ER_AUC_viability: ACEA Biosciences xCELLigence Real-Time Cell Analysis on Estrogen Receptor Agonism for Viability (AID 2283782).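 Further: continuous compound exposure with impedance area under curve over 80 h; hit means loss of impedance signal meaning reduced cell growth or viability.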 An outline of the steps:
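T-47D human breast cells in phenol red-free RPMI1640 with 10% charcoal-stripped FBS were dosed with an 8-point 1:4 dilution series from 100 uM top final concentration, in duplicate. Impedance-based growth was followed for 80 h; AUC analysed versus DMSO.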

Experiment [6] can be described thus: CEETOX_H295R_MTT_cell_viability: Viability Assessment in the CeeTox HT-H295R MTT Assay (AID 2283718; active means hit-call score of the fitted dose curve at least 0.9, where 1 is the maximum; inactive means score below 0.9;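 on AC50: curve fitted both ways so AC50 may mark viability loss or gain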). The gist of the method: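 H295R cells prestimulated 48 h with 10 uM forskolin, then exposed 48 h to test chemical (0.1% DMSO final). Viability by MTT (0.5 mg/ml, 4 h, 37 C), absorbance 570/650 nm; percent change versus DMSO, bidirectional fit.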
Experiment [7] addresses Luciferin 4-monooxygenase (Photinus pyralis) (UniProt P08659). In words: CCTE_Simmons_QuantiLum_inhib_2: CCTE's Firefly Luciferase Inhibition Assay, Simmons Lab (AID 2283767).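 On AC50: potency for inhibitors that lower luciferase luminescence relative to DMSO.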 An outline of the steps:
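Luminescence loss relative to DMSO vehicle defines inhibition; detection reagent containing 150 uM D-luciferin and 147 uM dATP (final, pH 7.8) is injected immediately before each read. Enzyme is preincubated with an 8-point titration (5 nM–87.5 uM final) for 30 min at 37C.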

“And” between values parts separate entries of the source, which are not always exact repeats. Identical values can stand only once. Inconclusive results are not listed. Where a structure was tested more than once in an assay, its records may differ in their call. The source made the active and inactive calls. How the source made its calls, unless noted: active means hit-call score of the fitted dose curve at least 0.9, where 1 is the maximum; inconclusive means response in the unintended direction; inactive means score below 0.9.

Sequence of AR (gene 367) (P10275 whole entry, looked up): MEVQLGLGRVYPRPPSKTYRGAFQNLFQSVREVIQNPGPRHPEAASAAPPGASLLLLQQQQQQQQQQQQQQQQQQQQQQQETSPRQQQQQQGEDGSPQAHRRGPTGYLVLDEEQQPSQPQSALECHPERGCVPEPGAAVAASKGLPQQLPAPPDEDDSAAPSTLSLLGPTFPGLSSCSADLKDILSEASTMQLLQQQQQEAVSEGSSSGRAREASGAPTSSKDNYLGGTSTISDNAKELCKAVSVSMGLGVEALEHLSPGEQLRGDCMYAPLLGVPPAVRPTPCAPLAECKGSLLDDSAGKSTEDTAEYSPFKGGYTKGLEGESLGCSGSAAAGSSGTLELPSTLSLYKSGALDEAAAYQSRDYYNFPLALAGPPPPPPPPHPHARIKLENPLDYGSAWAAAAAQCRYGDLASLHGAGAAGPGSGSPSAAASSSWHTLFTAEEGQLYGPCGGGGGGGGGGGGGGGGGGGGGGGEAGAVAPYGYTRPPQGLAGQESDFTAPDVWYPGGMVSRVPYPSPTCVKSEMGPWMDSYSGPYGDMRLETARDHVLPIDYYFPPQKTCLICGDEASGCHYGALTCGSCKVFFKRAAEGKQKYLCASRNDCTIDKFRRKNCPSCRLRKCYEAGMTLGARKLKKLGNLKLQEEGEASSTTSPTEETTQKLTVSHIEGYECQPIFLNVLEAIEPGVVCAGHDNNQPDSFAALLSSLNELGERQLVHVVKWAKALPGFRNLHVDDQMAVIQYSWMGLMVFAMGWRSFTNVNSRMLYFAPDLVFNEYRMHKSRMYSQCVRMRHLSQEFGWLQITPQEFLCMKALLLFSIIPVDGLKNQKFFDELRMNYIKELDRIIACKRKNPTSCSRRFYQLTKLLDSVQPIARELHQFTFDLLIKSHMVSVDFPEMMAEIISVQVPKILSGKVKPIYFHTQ
Sequence of Luciferin 4-monooxygenase (Photinus pyralis) (P08659 whole entry, looked up): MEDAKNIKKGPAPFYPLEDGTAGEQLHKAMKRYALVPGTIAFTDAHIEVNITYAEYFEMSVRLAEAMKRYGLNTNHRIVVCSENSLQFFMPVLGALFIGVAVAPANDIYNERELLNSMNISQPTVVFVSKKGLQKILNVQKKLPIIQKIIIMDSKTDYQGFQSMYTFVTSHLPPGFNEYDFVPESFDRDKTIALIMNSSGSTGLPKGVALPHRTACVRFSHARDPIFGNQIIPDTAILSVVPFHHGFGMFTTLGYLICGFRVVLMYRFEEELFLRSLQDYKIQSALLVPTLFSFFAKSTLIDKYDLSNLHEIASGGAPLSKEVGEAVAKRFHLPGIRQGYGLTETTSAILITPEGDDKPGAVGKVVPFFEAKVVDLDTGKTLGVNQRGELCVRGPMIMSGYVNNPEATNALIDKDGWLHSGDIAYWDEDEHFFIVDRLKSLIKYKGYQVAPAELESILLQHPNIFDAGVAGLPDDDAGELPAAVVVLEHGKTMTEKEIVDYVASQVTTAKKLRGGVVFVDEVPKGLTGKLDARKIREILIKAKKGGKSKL

`Clc1cccc(Cl)c1Cl`: the result in experiment [1], in experiment [3] and in experiment [4] was inactive. Further, the AC50 (as a rule, the midpoint of the concentration-response curve, whichever way the signal moves) in experiment [2] is 0.00446 µM (active).
Take `O=C(N[C@H]1CN2CCC1CC2)c1ccc2c(c1)OCCO2`: the outcome (in experiment [2]; in experiment [4]; in the experiment with AR (gene 367)) was inactive.
Consider `COc1nn(C(=O)NS(=O)(=O)c2ccccc2OC(F)(F)F)c(=O)n1C`, for which the call in experiment [3], in experiment [4] and in experiment [5] was inactive.
In the case of `CCOP(=O)(OCC)OC(=CCl)c1ccc(Cl)cc1Cl`, the outcome in experiment [6] was inactive. In experiment [5], the AC50 is 77.8 µM (active).
With `CCC[CH2][Sn]([Cl])([Cl])[CH2]CCC`, the outcome in experiment [6] was inactive. The AC50 in experiment [3] was 4.16 µM (active); in experiment [4], 3.75 µM (active).
In the case of `CCOP(=S)(OCC)O/N=C(\C#N)c1ccccc1`, the compound was classed as inactive in experiment [6] and in experiment [3]. In addition, in experiment [7], the AC50 was 70 µM (active).
Regarding `Cc1cc(Cl)ccc1N`, in experiment [6], the compound was classed as inactive. The AC50 in experiment [5] was 80.8 µM (active) and 14.3 µM (active).
Regarding `CC(=Cc1ccccc1)[N+](=O)[O-]`, the AC50 in experiment [3] was 13.5 µM (active); in experiment [4], 6.31 µM (active); in experiment [5], 11.5 µM (active).
In the case of `CC(C)=CC1C(C(=O)OCc2cccc(Oc3ccccc3)c2)C1(C)C` (centres undefined), in experiment [6], the AC50 was 9.92 µM (active). For the same compound, the compound was classed as inactive in experiment [4] and in experiment [5].
With `CC(C)N(C(=O)CCl)c1ccccc1`, the AC50 in experiment [3] is 24.2 µM (active); in experiment [4] it was 16.6 µM (active). For the same compound, the result with AR (gene 367) was inactive.
With `Cc1cc(Cl)ccc1O`, the result in experiment [6] and in experiment [4] was inactive.
In the case of `C=CC(Cl)CCl` (centres undefined), the compound was classed as inactive (in experiment [3]; with AR (gene 367)). Besides, the AC50 in experiment [4] is 4.53 µM (active).
For `O=S1OC[C@@H]2[C@H](CO1)[C@]1(Cl)C(Cl)=C(Cl)[C@@]2(Cl)C1(Cl)Cl` (some centres undefined), the outcome in experiment [6], in experiment [3] and in experiment [4] was inactive. For the same compound, the AC50 in experiment [5] was 50 µM (active).
Take `Cc1cc(Cl)ccc1OCCCC(=O)O`: the call in experiment [3] and in experiment [4] was inactive.
Consider `O=C(NC(=O)c1c(F)cccc1F)Nc1cc(Cl)c(OC(F)(F)C(F)C(F)(F)F)cc1Cl` (centres undefined), for which the AC50 in experiment [3] was 5.54 µM (active); in experiment [4], 5.68 µM (active).
`O=[N+]([O-])c1ccc(Nc2ccccc2)cc1`: the call in experiment [6] and in experiment [5] was inactive.
Take `O=[N+]([O-])c1ccccc1O`: the call in experiment [3] and in experiment [5] was inactive.
As to `OC[P+](CO)(CO)CO`, the AC50 in experiment [6] is 2.83 µM (active); in experiment [5] it was 50 µM (active).
`O=CCCl`: the result in experiment [4] was inactive. Also, the AC50 in experiment [5] was 10.3 µM (active).
Turning to `O=c1nc(O)n(Cl)c(=O)n1Cl`, the result in experiment [3], in experiment [4] and in experiment [5] was inactive.
Take `CC(C)(COCC1CO1)COCC1CO1` (centres undefined): the compound was called inactive in experiment [6]. Besides, in experiment [5], the AC50 was 29.9 µM (active).
In the case of `Cc1cc(Cl)ccc1OC(C)C(=O)O` (centres undefined), the compound was called inactive in experiment [3] and in experiment [5].
Turning to `c1cc[c]([Sb]([c]2ccccc2)[c]2ccccc2)cc1`, the figures for the AC50 in experiment [6] and in experiment [5] were 37.6 µM (active) and 50 µM (active), respectively.
For the compound `OCCCCO`, the compound was classed as inactive in experiment [3].
For `CC(O)(CS(=O)(=O)c1ccc(F)cc1)C(=O)Nc1ccc(C#N)c(C(F)(F)F)c1` (centres undefined), the AC50 in experiment [3] was 44 µM (active); in experiment [4], 21.4 µM (active) and 9.65 µM (active). The outcome in experiment [3] and in experiment [5] was inactive.
On to `CCOCn1c(-c2ccc(Cl)cc2)c(C#N)c(Br)c1C(F)(F)F`, for which the AC50 in experiment [6] was 3.79 µM (active); in experiment [3] it was 6.93 µM (active); in experiment [4], 7.97 µM (active); in experiment [5], 50 µM (active).
Turning to `CCC[CH2][Sn]([CH2]CCC)([CH2]CCC)[CH2]CCC`, the AC50 in experiment [4] was 29.9 µM (active); in experiment [5] it was 22 µM (active).
Turning to `CCCCCCCCCCCCN(C)C`, the compound was classed as inactive in experiment [6], in experiment [3], in experiment [4] and in experiment [5].
For `O=C(O)COc1ccc(Cl)cc1`, the result in experiment [3] was inactive.
Consider `CNC(=O)O/N=C/C(C)(C)S(C)(=O)=O`, for which the result in experiment [3], in experiment [4] and in experiment [5] was inactive.
For `COCCl`, the outcome in experiment [3], in experiment [4] and in experiment [5] was inactive.
Take `O=C(CCl)Nc1ccccc1`: the result (in experiment [7]; with AR (gene 367)) was inactive. For the same compound, the AC50 is 24.5 µM (active) in experiment [3] and 12.7 µM (active) in experiment [4].
As to `CCCSP(=S)(OCC)Oc1ccc(SC)cc1` (centres undefined), the result in experiment [6], in experiment [7] and in experiment [3] was inactive.
For the compound `Clc1cccc(Cl)c1`, the outcome in experiment [2], in experiment [3], in experiment [4] and in experiment [5] was inactive.
`CC(C)(C)c1cc([N+](=O)[O-])cc(C(C)(C)C)c1O`: the compound was classed as inactive in experiment [6]. Also, the concentration at half-maximal activity (AC50) in experiment [5] is 24.3 µM (active).
With `CCN(CCO)CCO`, the call in experiment [3] and in experiment [4] was inactive.
Regarding `Oc1c(Br)cc(Br)cc1Br`, in experiment [6], the AC50 was 93.6 µM (active). Moreover, the compound was classed as inactive in experiment [4].
For `O=C(O)COc1cc(Cl)c(Cl)cc1Cl`, the result in the experiment with AR (gene 367) was inactive.
